Reference: PubChem BioAssay (NCATS)
Inconclusive results are not listed. Unless noted, calls follow the shape of the dose curve; as a rule, active = well fitted curve in either direction with a large enough effect (not every such curve was filed as active); inconclusive = small, poorly fitted or top-dose-only effect, or another doubt; inactive = flat fitted curve, though single readings scatter.

Legend:
[1] = AP1 Signaling Pathway (AID 357); conditions: ME-180 AP-1-bla reporter, EGF-induced, beta-lactamase ratio, 5 h; at 17.2 µM (top of the series) unless noted;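 also: ME-180 reporter cells stimulated with EGF at its EC50 level; % is scaled to controls: 0 for no effect and ±100 for the full control effect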
Procedure, shortened: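 A ratiometric CCF4 readout (405 nm excitation; 460 and 530 nm emission) quantified AP-1-driven beta-lactamase in ME-180 cells after 5 h with compound and EC50 EGF; AC50 values were derived for activators and inhibitors.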

[2] = NFAT Signaling Pathway (AID 444); conditions: Jurkat NFAT-bla M1, carbachol, beta-lactamase ratio, 5 h; at 17.2 µM (top of the series) unless noted;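 also: carbachol stimulus at about its EC50 of 1 µM final; % is scaled to controls: 0 for no effect and ±100 for the full control effect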
Procedure, shortened: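 Jurkat cells with NFAT-driven β-lactamase reporter and co-expressed M1 receptor, stimulated with carbachol (final 1 uM, ~EC50), compound titration, 5 h at 37 °C. CCF4 loaded 1 h at RT; 460/530 nm ratio gave %activity and AC50.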

[3] = Stat Signaling Pathway (AID 446); conditions: ME-180 SIE beta-lactamase reporter, IL-6 stimulated, 5 h; at 17.2 µM (top of the series) unless noted;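 also: ME-180 cervical cancer cells given 40 pM IL-6 alongside compound; SIE-controlled beta-lactamase reporter measured as 460/530 nm FRET emission ratio; % is scaled to controls: 0 for no effect and ±100 for the full control effect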
Procedure, shortened: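 Screening format detects activators and inhibitors alike: ME-180 SIE-bla cells stimulated at 40 pM IL-6 for 5 hrs with compound, then dual-emission beta-lactamase read at 405 nm excitation.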

[4] = target: Glucocorticoid receptor (Homo sapiens) (UniProt P04150); assay: GR-GFP Redistribution (AID 450;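 active = compounds whose dose series gives a full or clear partial fitted curve of increased nuclear translocation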; also: potency is read from the fitted curve at half-maximal effect)
Sequence of Glucocorticoid receptor (Homo sapiens) (P04150 whole entry, looked up): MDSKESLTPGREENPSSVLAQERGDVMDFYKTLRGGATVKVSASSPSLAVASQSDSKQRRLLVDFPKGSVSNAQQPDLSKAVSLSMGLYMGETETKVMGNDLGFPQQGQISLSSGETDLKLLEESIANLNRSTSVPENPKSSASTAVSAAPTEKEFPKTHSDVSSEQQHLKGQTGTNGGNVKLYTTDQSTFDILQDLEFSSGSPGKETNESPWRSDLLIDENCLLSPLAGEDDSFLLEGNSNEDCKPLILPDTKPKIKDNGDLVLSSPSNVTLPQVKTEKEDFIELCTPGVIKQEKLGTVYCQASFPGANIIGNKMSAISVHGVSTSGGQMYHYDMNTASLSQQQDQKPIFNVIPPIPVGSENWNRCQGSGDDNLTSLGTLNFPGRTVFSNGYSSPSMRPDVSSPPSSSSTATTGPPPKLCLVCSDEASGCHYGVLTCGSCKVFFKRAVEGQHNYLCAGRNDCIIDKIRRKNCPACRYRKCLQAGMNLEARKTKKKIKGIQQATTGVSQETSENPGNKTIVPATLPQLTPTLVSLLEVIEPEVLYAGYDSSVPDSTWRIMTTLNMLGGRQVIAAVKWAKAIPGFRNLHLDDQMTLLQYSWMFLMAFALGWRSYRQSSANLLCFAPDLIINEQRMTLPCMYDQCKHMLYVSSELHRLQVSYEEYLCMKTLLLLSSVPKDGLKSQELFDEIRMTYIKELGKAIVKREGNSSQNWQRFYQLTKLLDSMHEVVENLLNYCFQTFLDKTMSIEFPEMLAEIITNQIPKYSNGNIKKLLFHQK

CCOC(=O)c1[nH]c2ccccc2c1N=CN(CC)CC
inactive: activity change, negative = inhibition [1] 9.2% | activity change, negative = inhibition [2] -19.2% | activity, negative = inhibition [3] -2.38%

CC1(C)Cc2c(c(-c3ccccc3)nc3[nH][nH]c(=O)c23)CO1
inactive: activity change, negative = inhibition [1] -1.59% | activity change, negative = inhibition [2] -1.86% | activity, negative = inhibition [3] 12.3% | Potency [4] > 20.6 µM

Cc1ccc(N2C(=O)C3ON(c4ccccc4)C(c4ccncc4)C3C2=O)cc1 (stereo unspecified)
inactive: activity change, negative = inhibition [1] 5.13% | activity change, negative = inhibition [2] 9.45% | activity, negative = inhibition [3] -10.5%

O=c1/c(=C/c2ccccn2)sc2n1CN(c1ccccc1)CN=2
inactive: activity change, negative = inhibition [1] 0.239% | activity change, negative = inhibition [2] -24.9% | activity, negative = inhibition [3] 5.04% | Potency [4] > 20.6 µM

CCCc1nnc(NC(=O)c2c(O)c3c([nH]c2=O)CCCC3)s1
inactive: activity change, negative = inhibition [1] -4.44% | activity change, negative = inhibition [2] -18.4% | activity, negative = inhibition [3] 12.4% | Potency [4] > 20.6 µM

Cc1cccn2c(=O)c3cc(C#N)c(=N)n(Cc4ccncc4)c3nc12
inactive: activity change, negative = inhibition [1] 6.9% | activity change, negative = inhibition [2] -26.5% | activity, negative = inhibition [3] -5.05% | Potency [4] > 20.6 µM

CSC1=C(C#N)C(c2ccc(C)s2)CC(=O)N1 (stereo unspecified)
inactive: activity change, negative = inhibition [1] -7.45% | activity change, negative = inhibition [2] -2.53% | activity, negative = inhibition [3] 7.78% | Potency [4] > 20.6 µM

COc1cc(/C=N/n2c(C)nnc2C)cc(OC)c1OC
inactive: activity change, negative = inhibition [1] -12.3% | activity change, negative = inhibition [2] 10.5% | activity, negative = inhibition [3] -4.5% | Potency [4] > 20.6 µM

Cc1nnc2n(C3CCCCC3)c(=O)c3c4c(sc3n12)COC(C)(C)C4
inactive: activity change, negative = inhibition [1] 4.48% | activity change, negative = inhibition [2] 5.64% | activity, negative = inhibition [3] 0.172%

CCc1[nH]c(=O)c(C#N)c2c1CCCC2
inactive: activity change, negative = inhibition [1] 3.3% | activity change, negative = inhibition [2] -7.46% | activity, negative = inhibition [3] 4.68%

COC(=O)c1ccc(C2/C(=C(\O)c3ccc4c(c3)OCCO4)C(=O)C(=O)N2CCCN(C)C)cc1 (stereo unspecified)
inactive: activity change, negative = inhibition [1] 10.1% | activity change, negative = inhibition [2] 5.87% | activity, negative = inhibition [3] -5.8% | Potency [4] > 20.6 µM

CC(NC(=O)Nc1ncccn1)(C(F)(F)F)C(F)(F)F
inactive: activity change, negative = inhibition [1] 1.93% | activity change, negative = inhibition [2] 1.67% | activity, negative = inhibition [3] -5.56% | Potency [4] > 20.6 µM

COc1cc(C2C3C(=O)N(c4ccccc4)C(=O)C3ON2c2ccccc2)ccc1O (stereo unspecified)
inactive: activity change, negative = inhibition [1] 2.35% | activity change, negative = inhibition [2] 7.65% | activity, negative = inhibition [3] -2.83% | Potency [4] > 20.6 µM

CCNc1nc(NC(C)C)nc(N(C#N)C(C)C(=O)N(C)C)n1 (stereo unspecified)
inactive: activity change, negative = inhibition [1] -3.35% | activity change, negative = inhibition [2] 0.731% | activity, negative = inhibition [3] 0.0609% | Potency [4] > 20.6 µM

CC(=O)c1c(OCC(=O)O)ccc2c(C)cc(=O)oc12
inactive: activity change, negative = inhibition [1] 15% | activity change, negative = inhibition [2] -8.66% | activity, negative = inhibition [3] 13.1% | Potency [4] > 20.6 µM

Nc1nonc1OCCc1ccccc1
inactive: activity change, negative = inhibition [1] 2.66% | activity change, negative = inhibition [2] 3.18% | activity, negative = inhibition [3] -6.28%

CC(C(=O)N(C)C)N(C#N)c1nc(N(C)C)nc(N(C)C)n1 (stereo unspecified)
inactive: activity change, negative = inhibition [1] 1.24% | activity change, negative = inhibition [2] 2.25% | activity, negative = inhibition [3] -6.97%

COc1ccc(-c2cc3nc4n(c(=O)c3s2)CCOC4)cc1
inactive: activity change, negative = inhibition [1] 18.4% | activity change, negative = inhibition [2] -10.1% | activity, negative = inhibition [3] 0.631% | Potency [4] > 20.6 µM

CCCCCc1nc2sc3c(c2c(=O)n1N)CCC3
inactive: activity change, negative = inhibition [1] -5.09% | activity change, negative = inhibition [2] -10.1% | activity, negative = inhibition [3] -13% | Potency [4] > 20.6 µM

O=C1c2ccccc2S(=O)(=O)N1CC(O)COc1ccc(Cl)cc1 (stereo unspecified)
inactive: activity change, negative = inhibition [1] -4.25% | activity change, negative = inhibition [2] -2.04% | activity, negative = inhibition [3] -1.8% | Potency [4] > 20.6 µM

O=CNC(=O)c1ccccc1C(=O)O
inactive: activity change, negative = inhibition [1] -3.37% | activity change, negative = inhibition [2] 3.48% | activity, negative = inhibition [3] 20.3% | Potency [4] > 20.6 µM

CC12CCC(=O)N1c1c(sc3nc(N4CCOCC4)c4c(c13)CCCC4)C(=O)N2 (stereo unspecified)
inactive: activity change, negative = inhibition [1] -25.1% | activity change, negative = inhibition [2] 8.35% | activity, negative = inhibition [3] -5.31% | Potency [4] > 20.6 µM

CCC1(C)Cc2c(sc3[nH]c(=O)[nH]c(=O)c23)CS1 (stereo unspecified)
inactive: activity change, negative = inhibition [1] 6.31% | activity change, negative = inhibition [2] 6.7% | activity, negative = inhibition [3] -2.55% | Potency [4] > 20.6 µM

Cc1cc(=O)oc2cc(OCCSCCN3CCOCC3)ccc12
inactive: activity change, negative = inhibition [1] -6.35% | activity change, negative = inhibition [2] 3.73% | activity, negative = inhibition [3] -0.537% | Potency [4] > 20.6 µM

CCc1cc2c(=O)c(-c3cscn3)coc2c(CN(C)C)c1O
inactive: activity change, negative = inhibition [1] 26.5% | activity change, negative = inhibition [2] -7.56% | activity, negative = inhibition [3] 10.5% | Potency [4] > 20.6 µM

COc1cccc(Cn2c(NCC(C)C)nc3c2c(=O)n(C)c(=O)n3C)c1
inactive: activity change, negative = inhibition [1] 15.5% | activity change, negative = inhibition [2] -1.36% | activity, negative = inhibition [3] -6% | Potency [4] > 20.6 µM

COc1ccc(C(CC(=O)N2CCOCC2)C(C)C)cc1 (stereo unspecified)
inactive: activity change, negative = inhibition [1] 8.67% | activity change, negative = inhibition [2] 3.99% | activity, negative = inhibition [3] -3.69% | Potency [4] > 20.6 µM

Cc1nc(NS(=O)(=O)c2ccccc2)sc1NC(=O)OC(C)C
inactive: activity change, negative = inhibition [1] 3.92% | activity change, negative = inhibition [2] -1.13% | activity, negative = inhibition [3] 3.96% | Potency [4] > 20.6 µM
